Assay outcomes (PubChem)
Most compounds without a hit are left out; they make up all but 2.1% or so of the library.
NFkB binder = binders of NF-kB p50 subunit, primary screen, biochemical, small molecule microarray, anti-His fluorescence | Nuclear factor NF-kappa-B p105 subunit (Homo sapiens), P19838 | anti-His fluorescence binding | calls only | 17,000 tested, 1.3% active | AID 624139, 2012;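 active = spot fluorescence over background significantly raised, with a chance value under 7% in all four replicate spots of the compound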;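 note: probe protein is his-tagged human p50 processed subunit at 1 µg/ml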
p53 mut binder = binders of human mutant p53, primary screen, biochemical, small molecule microarray, anti-GST fluorescence. calls only. 17,000 tested, 0.4% active. AID 624136, 2012. small molecule microarray binding. mutant tumor protein p53 (GST-tagged), Homo sapiens;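 active = compounds whose four printed spots each glow above background more than chance allows, each with a p-value under 7%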
STAT3 SMM = STAT3 binders, primary screen, biochemical, small molecule microarray, single point, set 2. calls only. His-STAT3 binding, anti-His fluorescence. Signal transducer and activator of transcription 3 (Homo sapiens), P40763. 17,000 tested, 0.2% active;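 active = compounds whose four printed spots each show fluorescence over background unusually high for their array block, chance value under 7%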
c-Myc SMM = binders of human c-Myc, primary screen, biochemical, small molecule microarray, anti-His fluorescence | Myc proto-oncogene protein (Homo sapiens), P01106 | His-c-Myc binding | calls only | 17,000 tested, 1.5% active | AID 624141, 2012;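 active = spot fluorescence over background with P-value below 7% in all four replicate spots, showing protein binding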
Target sequence (P01106 whole entry, looked up): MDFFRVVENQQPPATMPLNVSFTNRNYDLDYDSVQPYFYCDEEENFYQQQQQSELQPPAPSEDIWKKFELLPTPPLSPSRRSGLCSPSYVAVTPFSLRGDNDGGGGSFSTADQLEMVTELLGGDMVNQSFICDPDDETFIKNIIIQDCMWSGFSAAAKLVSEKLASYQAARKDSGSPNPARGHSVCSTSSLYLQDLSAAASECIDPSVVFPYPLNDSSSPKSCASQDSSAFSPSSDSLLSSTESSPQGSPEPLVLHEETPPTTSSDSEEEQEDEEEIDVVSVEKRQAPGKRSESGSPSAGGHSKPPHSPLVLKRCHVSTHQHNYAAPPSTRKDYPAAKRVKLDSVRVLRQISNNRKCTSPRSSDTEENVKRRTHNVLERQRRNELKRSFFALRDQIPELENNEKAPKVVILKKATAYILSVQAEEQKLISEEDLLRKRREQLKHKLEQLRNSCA
Calls only; – = inactive; + = active, no number.

SMILES	NFkB binder	p53 mut binder	STAT3 SMM	c-Myc SMM
COc1ccc(NC(=O)c2ccc(OC(C)C(=O)O)cc2)cc1Cl (centres undefined)	+	–	–	–
COc1cc(Cl)cc(C(=O)O)c1OCC(=O)O	–	–	–	–
CC(C)NC(=O)N(C)C[C@@H]1Oc2ncc(C#Cc3ccc(C(F)(F)F)cc3)cc2C(=O)N([C@H](C)CO)C[C@@H]1C	+	+	–	+
COC1CC(OC2C(C)OC(OC3C(C)OC(OC4C(C)OCC(OC5C(O)C(O[C@H]6CC[C@@]7(C)C(=CC[C@]8(O)C7CC(OC(=O)c7ccccc7)[C@@]7(C)[C@]8(O)CC[C@@]7(O)C(C)=O)C6)OC(CO)C5OC5OC(CO)C(O)C(O)C5O)C4OC)CC3OC)CC2OC)OC(C)C1O (some centres undefined)	+	–	–	+
CNC[C@@H]1Oc2ccc(NS(=O)(=O)c3cn(C)cn3)cc2CC(=O)N([C@H](C)CO)C[C@@H]1C	+	–	–	–
Cc1noc(C)c1S(=O)(=O)N(C)C[C@@H]1OCCCC[C@@H](C)Oc2ccc(N(C)C)cc2C(=O)N([C@@H](C)CO)C[C@@H]1C	–	–	–	–
COc1ccc(N(CC(=O)O)S(C)(=O)=O)cc1OC	–	–	–	–
O=C(N1CCCCC1)[C@@]1(Cc2ccccc2)N=C(c2ccc(OCCCO)cc2)O[C@H]1c1ccccc1	–	–	–	–
CCCN(C)C[C@@H]1OCCCC[C@@H](C)Oc2ccc(NC(=O)Nc3cccc4ccccc34)cc2C(=O)N([C@H](C)CO)C[C@@H]1C	+	–	–	+
COc1ccc(CN(C)C[C@H]2OCCCC[C@H](C)Oc3ccc(NC(=O)Nc4c(C)noc4C)cc3C(=O)N([C@H](C)CO)C[C@@H]2C)cc1	–	–	–	+
C[C@@H]1CN([C@@H](C)CO)C(=O)c2cc(NC(=O)NC3CCCCC3)ccc2O[C@H]1CN(C)C(=O)Nc1ccc(C(F)(F)F)cc1	+	–	–	–
Cc1noc(C)c1NC(=O)Nc1ccc2c(c1)C(=O)N([C@@H](C)CO)C[C@@H](C)[C@@H](CN(C)C(=O)C1CCCCC1)OCCCC[C@H](C)O2	–	–	–	+
C[C@@H]1CCCCO[C@@H](CN(C)C(=O)CCC(F)(F)F)[C@H](C)CN([C@@H](C)CO)C(=O)c2cc(NC(=O)Cc3ccccc3)ccc2O1	–	–	–	–
CNC[C@@H]1Oc2ncc(-c3cc4ccccc4o3)cc2C(=O)N([C@H](C)CO)C[C@@H]1C	–	–	–	–
COc1ccc(C(=O)Nc2ccccc2C(=O)NC(C(=O)O)C(C)C)cc1 (centres undefined)	–	–	–	+
C[C@@H]1CN([C@@H](C)CO)C(=O)c2cc(NC(=O)Nc3cccc4ccccc34)ccc2O[C@@H](C)CCCCO[C@@H]1CN(C)CC1CCCCC1	+	–	–	+
COc1cc2c(cc1NC(=S)NCc1ccco1)oc1ccccc12	–	–	–	–
C=CC[C@]1(C(=O)NCCCOC)COC(c2ccc(OCCCO)cc2)=N1	+	–	–	+
COc1ccc(CN(C)C[C@H]2OCCCC[C@@H](C)Oc3ccc(NC(=O)Nc4c(C)noc4C)cc3C(=O)N([C@@H](C)CO)C[C@@H]2C)cc1	–	–	–	–
COc1ccccc1CN1CC(C(=O)O)CC1=O (centres undefined)	–	–	–	+
COc1cccc(OC)c1C(=O)NCCCO	–	–	–	–
C[C@@H]1CCCCO[C@@H](CN(C)S(=O)(=O)c2ccccc2)[C@H](C)CN([C@H](C)CO)C(=O)c2cc(N(C)C)ccc2O1	–	–	–	–
C[C@@H]1CN([C@H](C)CO)C(=O)c2cccc(NC(=O)NC3CCCCC3)c2O[C@H]1CN(C)C(=O)Nc1ccc(C(F)(F)F)cc1	+	–	–	+
Cc1noc(C)c1NC(=O)Nc1ccc2c(c1)C(=O)N([C@H](C)CO)C[C@@H](C)[C@@H](CN(C)C(=O)C1CCCCC1)OCCCC[C@H](C)O2	–	–	–	–
C=CCNC(=O)[C@@H]1[C@H]2C(=O)O[C@H](c3ccccc3)[C@H](c3ccccc3)N2[C@H](c2ccccc2OCCO)[C@@]12C(=O)Nc1ccc(C#CC3(O)CCCCCC3)cc12	–	–	–	–
C[C@@H]1CN([C@@H](C)CO)C(=O)c2cccc(NC(=O)Nc3ccc(C(F)(F)F)cc3)c2O[C@H]1CN(C)C(=O)NC1CCCCC1	–	–	+	–
